Out of some 210,000 compounds screened, about 5,900 (2.8%) were called active. A call without a number means that no potency is given here. Inconclusive results (about 5%) are left out. The sample holds actives, similar compounds and a random draw of the others, so the mix is not that of the screen. A number with no mark means an inactive call. The call rests on the fitted dose curve; in most records, active means well fitted activation curve with a large enough effect; inconclusive means small, poorly fitted or top-dose-only effect; inactive means no such curve, though single readings can be large or run the other way.
Assay: qHTS Assay for Enhancers of SMN2 Splice Variant Expression; further: nearly all actives have a fitted effect of over 55% in size
Conditions: HEK293 SMN2-luciferase splicing reporter, luminescence, 30-36 h; series mostly up to 46.1 µM
Procedure, shortened: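 HEK293 cells carry an SMN2 minigene-luciferase reporter in which exon 7 inclusion puts luciferase in frame. Cells were seeded at 2000 cells/well, attached for 10-12 hours, then exposed to compounds for 30-36 hours at 37C before ONE-Glo luminescence.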
Potency means the concentration at half of the fitted maximal effect.

Structure (SMILES)	Potency	activity change, positive = activation
Cc1ccc(C(=O)CSc2nc(-c3ccccc3)nc3c2CCCC3)c(C)c1	inactive	
COc1cc(NC(=O)CN(C)S(=O)(=O)c2ccc3nc(C)sc3c2)cc(OC)c1	inactive	
C=CCNc1cnn(-c2ccc(C)cc2)c(=O)c1Cl	11.2 µM (active)	
O=C(O)Cc1ccc(NC(=O)c2cccs2)cc1	inactive	
CCOC(=O)c1c(C)[nH]c2c1-c1ccccc1C(=O)C2=O	inactive	
Cc1cccc(OCC(=O)N(Cc2ccc(C(C)C)cc2)Cc2ccco2)c1C	inactive	
CC(C)=C(NC(=O)c1ccccc1)C(=O)N/N=C(\C)c1ccccc1O	inactive	
CCOC(=O)c1c(NC(C)=O)c2c3c(sc2n1Cc1c(C)cc(C)cc1C)CCCC3	inactive	
COc1ccc(N=Cc2c(O)[nH]c3ccccc23)cc1OC	14.1 µM (active)	
Cc1ccc(N)cc1-n1c(C)ccc1C	28.2 µM (active)	
O=C(CSc1cccc[n+]1[O-])c1ccc(Cl)cc1	inactive	
O=C(O)c1ccc(N=NN2CCOCC2)cc1		-3.34% [at 1.84 µM]
COc1ccc(-c2csc(NC(=O)c3ccc(N4C(=O)CCC4=O)cc3)n2)cc1OC	inactive	
Cc1ccc(CCNC(=O)c2ccc3c(c2)N(Cc2cc(C)ccc2C)C(=O)c2ccccc2S3=O)cc1 (configuration not stated)	inactive	
COc1ccc(NC(=O)c2ccco2)cc1NC(=O)c1ccc(C#N)cc1F	inactive	
O=C(CCS(=O)(=O)c1cc(Br)cc2c1N(C(=O)C1CC1)CC2)Nc1ccc(C(F)(F)F)cc1	inactive	
CCOc1ccc(NC(=O)CSc2c3c(nc4ccccc24)CCCC3)cc1	inactive	
O=C(Nc1cc(C(F)(F)F)ccc1Cl)c1ccc2c(c1)CCN2S(=O)(=O)c1ccccc1	inactive	
O=C1NC(Nc2nc3ccccc3s2)(C(F)(F)F)C(=O)N1C1CCCCC1 (configuration not stated)	inactive	
O=C(O)c1cccc(N=NN2CCCCCC2)c1	0.631 µM (active)	
COc1ccccc1Nc1cc(C(=O)NCCCN(C)C2CCCCC2)c2ccccc2n1	inactive	
CCn1c2ccccc2c2cc(NC(=O)COc3ccc(C)cc3C)ccc21	inactive	
Cc1ccccc1-n1c(=O)c2ccccc2n(Cc2ccc(F)cc2)c1=O	inactive	

Structure (SMILES)	Potency	activity change, positive = activation
CCCCOc1ccc(C(=O)N2CC(=O)Nc3ccc(Br)cc3C2c2ccc(F)cc2)cc1 (configuration not stated)	inactive	
Cc1cc(C)c(NC(=O)c2cc3sc(Cl)cc3n2C)c(C)c1	inactive	
Cn1c(=O)c2c(nc(NCCc3ccccc3)n2Cc2ccccc2Br)n(C)c1=O	inactive	
Cc1nc2ccc(NC(=O)C(F)(F)F)cc2o1	inactive	
COc1ccc2c(c1)c(=O)c(C(=O)c1ccccc1)cn2CC(=O)Nc1ccc2c(c1)OCCO2	inactive	
CC(C)Oc1ccc(CNC(=O)C2CCN(c3nc4ccccc4n(C)c3=O)CC2)cc1	inactive	
CC1=C(C(=O)OCC2CCCCC2)C(c2c(F)cccc2Cl)CC(=O)N1 (configuration not stated)	inactive	
Cc1nc2cc(NCc3cccs3)ccc2n1C	7.94 µM (active)	
O=C(NNC(=O)c1ccc(Cl)cc1Cl)c1cccs1	12.6 µM (active)	
NNC(=O)c1ccc(Cl)cc1Cl	inactive	
CC(=O)Nc1ccc(/C=N/NC(=O)c2cccs2)cc1	17.8 µM (active)	
COc1ccc(-c2noc(CN(C)S(=O)(=O)c3ccc(C)cc3)n2)cc1	inactive	
O=C(CSc1oc(-c2ccccc2)nc1S(=O)(=O)c1ccc(Br)cc1)NC1CCCCC1	inactive	
Cc1ccc(NC(=O)CN2CCC(C(N)=O)CC2)cc1[N+](=O)[O-]	inactive	
O=C(Cn1c(=S)nc2ccccn21)N1CCc2ccccc2C1	12.6 µM (active)	
Cc1cccc(N2CCN(C(=O)c3oc(=O)c4ccccc4c3-c3ccccc3)CC2)c1C	inactive	
Nc1nc2c(ncn2[C@@H]2O[C@H](COP(=O)(O)OP(=O)(O)OP(=O)(O)O)[C@@H](O)C2O)c(=O)[nH]1 (some centres not stated)	inactive	
CCc1ccccc1NC(=O)c1cc(-c2ccc3c(c2)OCO3)on1	inactive	
Cc1ccc(F)cc1NC(=O)CCSc1nc(-c2ccco2)cc(C(F)(F)F)n1	inactive	
Cc1ccc(Cl)cc1N1CCN(C(=O)C2CCC(CNS(=O)(=O)c3cccs3)CC2)CC1 (configuration not stated)	inactive	
Cc1ccnc(NC(=O)c2ccc(NC(=O)c3ccco3)cc2)c1	10 µM (active)	
CCOC(=O)c1ccc(NC(=O)c2csc3c2CCCCC3)cc1	inactive	
COc1ccc(C(=O)Nc2ccc(F)cc2F)cc1	10 µM (active)	

Structure (SMILES)	Potency	activity change, positive = activation
COc1ccc(C(=O)/C=C/Nc2ccccn2)cc1	1.41 µM (active)	
O=C(Nc1nnc(CCc2ccccc2)s1)C1CCCO1 (configuration not stated)	inactive	
Cc1ccc(NC(=S)NCc2ccccc2Cl)c(C)c1	inactive	
Cc1cnc(NC(=O)C2CCCC2)s1	14.1 µM (active)	
CC(CC(=O)O)C(=O)c1ccc(Cl)c([N+](=O)[O-])c1 (configuration not stated)	inactive	
COc1ccccc1CNC(=O)CCn1c(=O)c2ccccc2n(CC(=O)Nc2cccc(Cl)c2)c1=O	inactive	
Cc1cccc(NC(=O)Cn2c(=O)n(CCC(C)C)c(=O)c3cccnc32)c1	inactive	
COc1ccc2c(c1)CCc1c(C(=O)Nc3c(C)n(C)n(-c4ccccc4)c3=O)noc1-2	inactive	
Cc1ccc(-c2nn(CCC(=O)Nc3ccc(Cl)c(Cl)c3)c(=O)c3ccccc23)cc1	inactive	
O=C(Nc1ccc2c(c1)CCC2)c1ccc(Br)s1	5.62 µM (active)	
Cc1cccc(C(=O)O)c1	inactive	
COc1ccc(NC(=O)C2CCN(c3ccc(Sc4ccc(C)cc4)nn3)CC2)c(OC)c1	inactive	
COc1ccc(CNC(=O)Cc2coc3ccc(C(C)C)cc23)cc1	inactive	
COc1ccccc1-c1cc(C(F)(F)F)nc(S(=O)(=O)CCCC(=O)Nc2ccc(F)cc2F)n1	inactive	
COc1ccccc1-c1nnc(C2CCN(C(=O)c3ccc(Cl)cc3)CC2)o1	inactive	
Cc1c(CNC2CCCCC2)c(C(=O)O)c(C)n1Cc1cccc(Cl)c1	inactive	
COc1ccc2nc(/N=C(\N)NC(=O)Nc3ccccc3)nc(C)c2c1	inactive	
N#Cc1cccc(NC(=O)COC(=O)c2ccccc2C(=O)c2ccc(Cl)c([N+](=O)[O-])c2)c1	inactive	
COc1ccc(CNc2nc(-c3ccc(Cl)cc3)nn2C(=O)c2ccccc2)cc1	inactive	
COC(=O)c1sccc1NC(=O)c1csc2c1CCCC2	inactive	
O=C(Cn1c(=O)n(Cc2ccccc2)c(=O)c2sc3ccccc3c21)Nc1ccccc1F	inactive	

Source: PubChem BioAssay AID1458 (National Center for Advancing Translational Sciences (NCATS), 2008)
